Source: PubChem BioAssay AID2551 (National Center for Advancing Translational Sciences (NCATS), 2010)
Screen size: about 310,000 compounds; about 17,000 (5.5%) were called active. Roughly 11% stayed inconclusive and do not appear here. Calls come from the whole dose curve; as a rule, active = well fitted inhibition curve with a large enough effect; inconclusive = small, poorly fitted or top-dose-only effect, or effect the other way; inactive = no such curve, though single readings can be large or run the other way. The list comes from a sample in which actives are over-represented; it also holds similar structures and randomly drawn compounds. Entries that show only a call come without a potency.

What follows are molecules tested against Nuclear receptor ROR-gamma (Mus musculus) (UniProt P51450) (assay: qHTS for inhibitors of ROR gamma transcriptional activity). Conditions: Drosophila S2 Gal4-RORgamma UAS-luciferase reporter, 20 h; series mostly up to 53.6 µM.
Excerpt: NIH Molecular Libraries Probe Production Network [MLPCN] NIH Chemical Genomics Center [NCGC] MLPCN Grant: R03 DA026211-01 Assay Provider: Dan Littman, New York University Assay Overview: The retinoic acid-related orphan receptor (ROR) gamma is a transcription factor that has a central role in the differentiation of Th17 cells, a subset of T helper cells that secrete the inflammatory cytokines IL-17, IL-17F, and IL-22. Th17 cells have been implicated in graft versus host disease, autoimmune disease and asthma. ROR gamma is induced in naive T helper cells in the presence of TGF-beta combined with IL-6, IL-21, or IL-23, and thereafter directs the expression of the Th17 lineage cytokines. To study the mechanism of action of ROR gamma, an insect cell-based assay was screened. This Drosophila Schneider cell line was stably transfected with two vectors: a gene expressing a fusion of the Gal4 DNA binding domain and ROR gamma transactivation domain under the control of the metallothionine promoter and a Photinus luciferase reporter regulated by the Gal4 binding site enhancer, UAS. […] Small molecule inhibitors of ROR gamma activity are detected by a decrease in luciferase reporter activity.
Assay Protocol Summary: For screening, 600 cells in 4 uL/well were dispensed into white solid 1536-well plates (Grenier) using a solenoid-based dispenser. Following transfer of 23 nL compound or DMSO vehicle by a pin tool, the plates were incubated 1 hr at ambient temperature, and 1 uL/well copper sulfate (700 uM final concentration) was added. The plates were centrifuged 15 s at 1000 RPM and incubated 20 hr at ambient temperature. After addition of 1.5 uL Photinus luciferase detection reagent, the plates were incubated 10 min at ambient temperature and then read by an ViewLux (Perkin Elmer) to detect luminescence. Keywords: NIH Roadmap, MLPCN, MLI, MLSMR, qHTS, NCGC, qHTS, nuclear hormone receptor, retinoic acid-related orphan receptor, ROR gamma
Note: nearly all actives have a fitted effect of over 60% in size.
Potency is the fitted concentration of half-maximal effect.

Chain of Nuclear receptor ROR-gamma (Mus musculus) (P51450 whole entry, looked up, the tested form may be a part): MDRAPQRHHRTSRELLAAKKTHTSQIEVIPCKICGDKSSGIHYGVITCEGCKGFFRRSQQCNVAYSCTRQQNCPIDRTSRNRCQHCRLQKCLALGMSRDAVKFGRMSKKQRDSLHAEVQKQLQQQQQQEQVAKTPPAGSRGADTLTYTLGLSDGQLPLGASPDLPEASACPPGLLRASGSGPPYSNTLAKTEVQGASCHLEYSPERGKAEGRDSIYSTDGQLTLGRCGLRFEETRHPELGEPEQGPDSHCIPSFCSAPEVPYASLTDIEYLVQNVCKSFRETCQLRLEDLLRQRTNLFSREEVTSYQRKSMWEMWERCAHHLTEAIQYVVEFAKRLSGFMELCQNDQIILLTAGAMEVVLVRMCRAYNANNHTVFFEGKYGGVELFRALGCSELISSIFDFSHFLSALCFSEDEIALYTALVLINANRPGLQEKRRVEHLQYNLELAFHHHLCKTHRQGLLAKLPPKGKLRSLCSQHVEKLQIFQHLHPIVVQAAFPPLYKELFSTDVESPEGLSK

SMILES | Potency | activity change, negative = inhibition
CC(=O)Nc1cccc(NC(=O)CSc2nccn2Cc2ccc(F)cc2)c1 | inactive | –
COc1ccccc1N1CCN(S(=O)(=O)CCNC(=O)c2ccc(OC(C)C)cc2)CC1 | inactive | –
CCN(C(=O)c1cc([N+](=O)[O-])ccc1NCc1cccnc1)c1ccccc1 | – | 11.5% [at 1.91 µM] (inactive)
CCc1cc(C(N)=O)c(NC(=O)c2ccc(OC)cc2)s1 | inactive | –
O=C(/C=C/c1cn(-c2ccccc2)nc1-c1ccc2c(c1)OCCO2)NCCCN1CCOCC1 | 17.8 µM (active) | –
Cc1nnc(N/N=C/c2ccccn2)[nH]c1=O | inactive | –
O=C(C1CCN(Cc2ccc(Cl)cc2)CC1)N1CCN(Cc2ccc3c(c2)OCO3)CC1 | inactive | –
Cc1cc(NC(=O)c2ccco2)c(=O)n(Cc2c(F)cccc2Cl)c1 | inactive | –
CCOc1cccc(-n2nnnc2-c2ccc(OC)cc2)c1 | inactive | –
CC(=O)N1CCCc2cc(S(=O)(=O)N3CCCC(C(=O)N4CCN(c5cccc(Cl)c5)CC4)C3)ccc21 (centres undefined) | 5.62 µM (active) | –
CNC(=S)N/N=C/c1ccc(N2CCOCC2)s1 | 1.26 µM (active) | –
CC(=O)c1ccc2c(ccc3ccccc32)c1 | inactive | –
CN(CCOc1ccc(CC2SC(=O)NC2=O)cc1)c1ccccn1 (centres undefined) | inactive | –
Cc1ccc(C)c(C(C)NC(=O)C2CCCO2)c1 (centres undefined) | inactive | –
COc1ccc2oc(=N)c(C(=O)Nc3ccc(Br)cc3)cc2c1 | inactive | –
CC(C)C(=O)Nc1cccc(NC(=S)NC(=O)C(c2ccccc2)c2ccccc2)c1 | 7.08 µM (active) | –
O=C(NCC(=O)N(c1ccccc1)C(C(=O)NCC1CCCO1)c1ccccc1)c1cccs1 (centres undefined) | inactive | –
CC(=O)c1c(O)cc2n(c1=O)-c1ccc(Cl)cc1C2(C)C | 10 µM (active) | –
CCOC(=O)C1CCN(S(=O)(=O)c2ccc3c(c2)N(C(C)=O)CCO3)CC1 | inactive | –
COc1ccc(C)cc1NC(=S)N1CCOCC1 | inactive | –
COCCOC(=O)c1[nH]c2c(c1C)C(=O)CC(c1ccc(OC)cc1)C2 (centres undefined) | inactive | –
O=C(CCS(=O)(=O)c1ccc2c(c1)NC(=O)CS2)NCc1ccccc1Cl | inactive | –

SMILES | Potency | activity change, negative = inhibition
COc1ccc(NS(=O)(=O)c2ccc(Oc3c(C#N)cccc3C#N)cc2)cc1 | 7.94 µM (active) | –
O=C(CCNC(=O)c1ccc([N+](=O)[O-])cc1)Nc1ccccc1N1CCOCC1 | inactive | –
Cc1cccc(NC(=O)C2CCCN(C(=O)Nc3ccc(F)cc3)C2)c1C (centres undefined) | inactive | –
c1ccc(-c2cn3c(n2)CCc2ccc4cccnc4c2-3)cc1 | 3.55 µM (active) | –
Cc1ccc(/C([O-])=C(/C(=S)NCc2ccco2)[n+]2ccccc2)cc1[N+](=O)[O-] | inactive | –
Cc1nn(C)cc1S(=O)(=O)N1CCN(c2ccc(F)cc2)CC1 | inactive | –
O=C(Nc1ccccc1)C1CCN(C(=O)c2ccc(Br)cc2)CC1 | inactive | –
COC(=O)C1CCCCN1C(=O)c1ccc(OC2CCN(C(C)=O)CC2)c(OC)c1 (centres undefined) | inactive | –
Cc1ccc(OCC(=O)NCCCNC(=O)c2cccnc2)cc1C | inactive | –
S=c1[nH]nc(-c2ccco2)n1/N=C/c1ccc(Br)s1 | 11.2 µM (active) | –
CSCC[C@H](NC(=O)N1CCn2c1nc1ccccc12)C(=O)NCc1ccc2c(c1)OCO2 | inactive | –
Cc1[nH]c2ccccc2c1C(=O)COC(=O)C(C)C | inactive | –
Cc1cc(C)cc(NC(=O)C2CCCN(S(=O)(=O)c3ccc4[nH]c(=O)ccc4c3)C2)c1 (centres undefined) | inactive | –
O=C1Nc2cc(C(=O)N3CCN(c4ccc(F)cc4)CC3)ccc2NC1CSCc1cccc(F)c1 (centres undefined) | inactive | –
CCOC(=O)c1c(NC(=S)NC(=O)c2ccco2)sc2c1CCCC2 | 3.16 µM (active) | –
Cc1c(CC(=O)NCC(=O)NCC(=O)O)c(=O)oc2cc3oc4c(c3cc12)CCCC4 | inactive | –
O=C(c1ccc(CS(=O)(=O)c2ccccc2)o1)N1CCN(c2ccccc2)CC1 | inactive | –
O=C(Nc1ccccc1N1CCCC1)c1ccc2ccccc2c1 | inactive | –
CC(C)N(C(=O)Cn1cc(S(=O)(=O)CC(=O)N2CCOCC2)c2ccccc21)C(C)C | inactive | –
Nc1nnn(CC(=O)N/N=C/c2ccccc2)n1 | inactive | –
CCCCCC(=O)NC(=S)NNC(=O)c1ccc([N+](=O)[O-])cc1 | 14.1 µM (active) | –
COc1ccccc1OCC(=O)Nc1c2c(nn1-c1ccc(F)cc1)CS(=O)(=O)C2 | inactive | –

SMILES | Potency | activity change, negative = inhibition
Cc1nc2ccccc2c(C)c1C(=O)c1ccc(F)cc1 | inactive | –
COc1ccc(CNC(=O)CCN2C(=O)c3ccccc3C2=O)cc1 | inactive | –
CC(C)c1ccc2c([Si](C)(C)C)c3c(nc2c1)-c1cccc(=O)n1C3 | inactive | –
Cc1cccc(S(=O)(=O)N2CN(CC3CCCO3)c3nc4ccccc4nc32)c1 (centres undefined) | inactive | –
Cc1cccc(OC(C)C(=O)N2CCc3ccccc3C2)c1 (centres undefined) | inactive | –
CC(=O)Nc1cccc(Nc2nc(-c3cccs3)nc3ccccc23)c1 | inactive | –
CCC(CCC(C)C1CCC2C3CC=C4CC(O)CC[C@@]4(C)C3CC[C@@]12C)C(C)C (some centres undefined) | inactive | –
CCCn1nc(NS(=O)(=O)c2ccc(F)cc2)c2cc3ccccc3nc21 | inactive | –
O=c1[nH]c(-c2cccs2)nc2ccccc12 | inactive | –
Cc1ccccc1NC(=O)CSc1ccc2nnc(-c3ccccn3)n2n1 | inactive | –
O=C(Cc1ccc([N+](=O)[O-])cc1)Nc1ccc(C(=O)N2CCOCC2)cc1 | inactive | –
COCn1c(COc2ccccc2)nc2ccccc21 | inactive | –
COc1ccc(C)cc1Nc1nc(-c2c(C)[nH]c3ccccc23)cs1 | inactive | –
O=C(c1cc2cc(Br)cc(Br)c2oc1=O)N1CCOCC1 | inactive | –
O=C(CN1C(=O)/C(=C\c2ccccc2F)SC1=S)Nc1nc2ccccc2s1 | 11.2 µM (active) | –
Cc1ccc(NC(=O)N2CCC(O)(c3cccnc3)CC2)cc1 | inactive | –
Cc1cnc(NC(=O)CSc2c(Cl)cccc2Cl)s1 | inactive | –
Cc1cccc(NC(=O)c2nc(S(=O)(=O)Cc3ccccc3)ncc2Cl)c1 | 7.08 µM (active) | –
CC(C)=N/N=C1/NC(=O)C(Cc2ccccc2)S1 (centres undefined) | 2.51 µM (active) | –
Cn1c(CCN2CCCC2)nc2cc(NS(=O)(=O)c3ccccc3)ccc21 | inactive | –
